Measurements as given in PubChem BioAssay (Tox21).
Results filed as inconclusive are left out. Entries that show only a call come without a potency. Values without a mark were called inactive. Active and inactive are the calls of the source. Unless noted, calls follow the shape of the dose curve; as a rule, active = well fitted curve in the direction sought with a large enough effect in the repeat runs; inconclusive = weak or mixed curves; inactive = no such curve, though single readings can be large; an effect the other way counts as inactive or inconclusive.

Columns and labels:
[1] = qHTS assay to identify small molecule antagonists of the estrogen related receptor (ERR) signaling pathway from Tox21 library - cell viability counter screen (AID 1224834); also: nearly all actives have a fitted effect of over 30% in size
Procedure, shortened: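 ERR cells, 2,000/well; 6 h settle at 37 C/5% CO2; pin-tool compound transfer in DMSO; 17.5 h at 37 C; CellTiter-Fluor, 30 min; fluorescence intensity.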

[2] = target: Luciferin 4-monooxygenase (Photinus pyralis) (UniProt P08659); assay: qHTS assay to identify small molecule inhibitors of firefly luciferase (AID 1224835); also: series mostly up to about 120 µM; nearly all actives have a fitted effect of over 25% in size
Luciferin 4-monooxygenase (Photinus pyralis), sequence (P08659 whole entry, looked up): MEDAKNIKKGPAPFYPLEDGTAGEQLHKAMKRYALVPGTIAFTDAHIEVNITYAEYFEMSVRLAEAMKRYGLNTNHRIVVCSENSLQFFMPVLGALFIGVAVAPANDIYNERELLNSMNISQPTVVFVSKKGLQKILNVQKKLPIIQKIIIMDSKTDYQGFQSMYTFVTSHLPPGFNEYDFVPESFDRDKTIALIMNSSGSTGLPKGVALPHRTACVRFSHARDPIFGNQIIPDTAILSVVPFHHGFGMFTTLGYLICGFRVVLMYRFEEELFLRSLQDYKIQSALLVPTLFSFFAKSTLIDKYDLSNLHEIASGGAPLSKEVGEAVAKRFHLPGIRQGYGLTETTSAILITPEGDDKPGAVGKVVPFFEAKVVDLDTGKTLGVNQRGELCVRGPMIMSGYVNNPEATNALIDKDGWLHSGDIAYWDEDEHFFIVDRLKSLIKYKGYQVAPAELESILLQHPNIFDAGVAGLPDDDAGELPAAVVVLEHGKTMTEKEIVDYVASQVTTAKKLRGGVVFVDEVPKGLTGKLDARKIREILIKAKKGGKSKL
Procedure, shortened: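 Inhibition of purified Photinus luciferase is measured by luminescence. Substrate levels (D-luciferin, ATP) sit at their KM values. Each compound is tested in a concentration series.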

[3] = qHTS assay to identify small molecule agonists of the constitutive androstane receptor (CAR) signaling pathway - cell viability counter screen (AID 1224836); also: series mostly up to about 92 µM; nearly all actives have a fitted effect of over 45% in size
Procedure, shortened: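 Compound titrations (15 concentrations) went onto HepG2-CYP2B6-hCAR cells 4 h after seeding, alongside PK11195 at a final 0.75 uM; a 23 h, 37 C/5% CO2 incubation preceded CellTiter-Fluor viability measurement.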

[4] = qHTS assay to identify small molecule antagonists of the constitutive androstane receptor (CAR) signaling pathway - cell viability counter screen (AID 1224837); also: series mostly up to about 92 µM; nearly all actives have a fitted effect of over 45% in size
Procedure, shortened: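 Viability was measured with CellTiter-Fluor in a HepG2 line carrying stably transfected hCAR and a CYP2B6-2.2kb construct. Cells were exposed for 23 hr at 37 C to 15 compound concentrations with 50 nM CITCO as agonist.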

[5] = target: Nuclear receptor subfamily 1 group I member 3 (Homo sapiens) (UniProt Q14994); assay: qHTS assay to identify small molecule antagonists of the constitutive androstane receptor (CAR) signaling pathway (AID 1224838);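 also: HepG2 cells stably expressing hCAR with CYP2B6 luciferase reporter stimulated by CITCO; nearly all actives have a fitted effect of over 40% in size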
Nuclear receptor subfamily 1 group I member 3 (Homo sapiens), sequence (Q14994 whole entry, looked up): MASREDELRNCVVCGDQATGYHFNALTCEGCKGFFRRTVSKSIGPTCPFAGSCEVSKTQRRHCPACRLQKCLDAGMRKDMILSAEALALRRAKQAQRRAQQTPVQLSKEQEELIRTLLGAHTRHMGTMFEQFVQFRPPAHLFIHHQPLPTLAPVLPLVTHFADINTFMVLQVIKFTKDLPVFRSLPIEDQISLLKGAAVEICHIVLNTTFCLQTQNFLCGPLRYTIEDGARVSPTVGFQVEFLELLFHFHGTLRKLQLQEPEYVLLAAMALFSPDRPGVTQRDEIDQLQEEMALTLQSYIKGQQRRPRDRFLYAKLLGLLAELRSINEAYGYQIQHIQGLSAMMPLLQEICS
Procedure, shortened: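 Antagonist mode used CITCO at a final 50 nM to activate CAR in human hepatoma HepG2 cells carrying stable hCAR and a 2.2 kb CYP2B6 promoter-luciferase construct. Compounds were tested at 15 concentrations over 24 h, with luminescence as the end point.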

[6] = target: Nuclear receptor subfamily 1 group I member 3 (Homo sapiens) (UniProt Q14994); assay: qHTS assay to identify small molecule agonists of the constitutive androstane receptor (CAR) signaling pathway (AID 1224839); also: nearly all actives have a fitted effect of over 15% in size; also: potency is read from the fitted curve at half-maximal effect; as to activation: series mostly up to about 92 µM
Procedure, shortened: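 In this screen, CAR-driven CYP2B6 promoter activity is measured by luminescence in HepG2-CYP2B6-hCAR cells after 24 h with test compounds and 0.75 uM PK11195 (final concentration).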

[7] = qHTS assay to identify small molecule antagonists of the estrogen related receptor signaling pathway with the pleiotropic PPARgamma coactivator (PGC) from Tox21 10K library - cell viability counter screen (AID 1224840; active = well fitted cell-killing curve with a large enough effect in the repeat runs, not every such curve was filed as active; also: nearly all actives have a fitted effect of over 40% in size)
Procedure, shortened: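 Multiplexed viability counter screen in the PGC/ERR cell line: cells treated with DMSO-dissolved compounds for 17.5 hours at 37 C, then viability measured as CellTiter-Fluor fluorescence.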

[8] = qHTS assay to identify small molecule agonists of the estrogen related receptor signaling pathway with the pleiotropic PPARgamma coactivator (PGC) from Tox21 10K library (AID 1224842); also: nearly all actives have a fitted effect of over 15% in size
Procedure, shortened: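 Luminescence from One-Glo (30 min, room temperature) measured after PGC/ERR cells had 18 h at 37 C with pinned compound (23 nL in DMSO). Cells had been seeded at 2,000 per well and pre-incubated 6 h.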

[9] = qHTS assay to identify small molecule antagonists of the estrogen related receptor signaling pathway with the pleiotropic PPARgamma coactivator (PGC) from Tox21 10K library (AID 1224841; call rule not given here; also: series mostly up to about 92 µM; actives are mostly falling curves and most rising ones were filed inactive; nearly all actives have a fitted effect of over 50% in size)
Procedure, shortened: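 Steps: plate 2,000 PGC/ERR cells per well; incubate 6 h at 37 C with 5% CO2; transfer compounds from DMSO stocks by pin tool; incubate 18 h at 37 C; add One-Glo; measure luminescence 30 min later.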

CCCCCCCCCCCCCCCCC
Potency [1]: inactive
Potency [2]: inactive
Potency [3]: inactive
Potency [4]: inactive
Potency [5]: inactive
Potency [6]: inactive
Potency [7]: inactive
outcome [8]: inactive

CN1CCN(c2cc3c(cc2F)c(=O)c(C(=O)O)cn3-c2ccc(F)cc2)CC1
Potency [1]: inactive
Potency [2]: inactive
Potency [3]: inactive
Potency [4]: inactive
Potency [5]: inactive
Potency [6]: inactive
Potency [7]: inactive
outcome [8]: inactive

Nc1ccccc1S(=O)(=O)O
Potency [1]: inactive
Potency [2]: inactive
Potency [3]: inactive
Potency [4]: inactive
Potency [5]: inactive
Potency [6]: inactive
Potency [7]: inactive
Potency [9]: inactive
outcome [8]: inactive

CC(=O)OCC(=O)[C@@]1(O)CCC2C3CCC4=CC(=O)CC[C@]4(C)C3[C@@H](O)C[C@@]21C (some centres undefined)
Potency [1]: inactive
Potency [2]: inactive
Potency [3]: inactive
Potency [4]: inactive
Potency [5]: inactive
Potency [6]: inactive
Potency [7]: inactive
outcome [8]: inactive

CCS(=O)(=O)c1ccc(OC)c(C(=O)OC)c1
Potency [1]: inactive
Potency [2]: inactive
Potency [3]: inactive
Potency [4]: inactive
Potency [5]: inactive
Potency [6]: inactive
Potency [7]: inactive
outcome [8]: inactive

O=C(O)COc1nn(Cc2ccccc2)c2ccccc12
Potency [1]: inactive
Potency [2]: inactive
Potency [3]: inactive
Potency [4]: inactive
Potency [5]: inactive
Potency [6]: inactive
Potency [7]: inactive
Potency [9]: inactive
outcome [8]: inactive

c1ccc(CC2=NCCN2)cc1
Potency [1]: inactive
Potency [2]: inactive
Potency [3]: inactive
Potency [4]: inactive
Potency [5]: inactive
Potency [6]: inactive
Potency [7]: inactive
Potency [9]: inactive
outcome [8]: inactive

CCC(=O)OC(C)c1ccccc1 (centres undefined)
Potency [1]: inactive
Potency [2]: inactive
Potency [3]: inactive
Potency [4]: inactive
Potency [5]: inactive
Potency [6]: inactive
Potency [7]: inactive
Potency [9]: inactive
outcome [8]: inactive

N=C(N)c1ccc(OCCCOc2ccc(C(=N)N)cc2)cc1
Potency [1]: inactive
Potency [2]: inactive
Potency [3]: inactive
Potency [4]: inactive
Potency [5]: inactive
Potency [6]: inactive
Potency [7]: inactive
Potency [9]: inactive
outcome [8]: inactive

N#Cc1ccc(C2CCCc3cncn32)cc1 (centres undefined)
Potency [1]: inactive
Potency [2]: inactive
Potency [3]: inactive
Potency [4]: inactive
Potency [5]: inactive
Potency [6]: inactive
Potency [7]: inactive
outcome [8]: inactive

O=C1CCCN1C1CCCCC1
Potency [1]: inactive
Potency [2]: inactive
Potency [3]: inactive
Potency [4]: inactive
Potency [5]: inactive
Potency [6]: inactive
Potency [7]: inactive
outcome [8]: inactive

N[C@H]1CN(c2c(F)cc3c(=O)c(C(=O)O)cn(C4C[C@H]4F)c3c2Cl)CC12CC2 (some centres undefined)
Potency [1]: inactive
Potency [2]: inactive
Potency [3]: inactive
Potency [4]: inactive
Potency [5]: inactive
Potency [6]: inactive
Potency [7]: inactive
outcome [8]: inactive

C=C(C)C(=O)OCCCCCCCC(C)C
Potency [1]: inactive
Potency [2]: inactive
Potency [3]: inactive
Potency [4]: inactive
Potency [5]: inactive
Potency [6]: inactive
Potency [7]: inactive
Potency [9]: inactive
outcome [8]: inactive

CC(C)CCCC(C)N (centres undefined)
Potency [1]: inactive
Potency [2]: inactive
Potency [3]: inactive
Potency [4]: inactive
Potency [5]: inactive
Potency [6]: inactive
Potency [7]: inactive
outcome [8]: inactive

CC/C=C\CC/C=C/C(OCC)OCC
Potency [1]: inactive
Potency [2]: inactive
Potency [3]: inactive
Potency [4]: inactive
Potency [5]: inactive
Potency [6]: inactive
Potency [7]: inactive
outcome [8]: inactive

O=C(O)c1ccccc1OP(=O)(O)O
Potency [1]: inactive
Potency [2]: inactive
Potency [3]: inactive
Potency [4]: inactive
Potency [5]: inactive
Potency [6]: inactive
Potency [7]: inactive
Potency [9]: inactive
outcome [8]: inactive

C[N+](C)(C)CC(O)CC(=O)[O-] (centres undefined)
Potency [1]: inactive
Potency [2]: inactive
Potency [3]: inactive
Potency [4]: inactive
Potency [5]: inactive
Potency [6]: inactive
Potency [7]: inactive
Potency [9]: inactive
outcome [8]: inactive

COCCCOCCCOC
Potency [1]: inactive
Potency [2]: inactive
Potency [3]: inactive
Potency [4]: inactive
Potency [5]: inactive
Potency [6]: inactive
Potency [7]: inactive
outcome [8]: inactive

Cc1cc2c(cc1S(N)(=O)=O)S(=O)(=O)CCC2
Potency [1]: inactive
Potency [2]: inactive
Potency [3]: inactive
Potency [4]: inactive
Potency [5]: inactive
Potency [6]: inactive
Potency [7]: inactive
Potency [9]: inactive
outcome [8]: inactive

COc1ccc2c(c1)c(CC(=O)OCC(=O)O)c(C)n2C(=O)c1ccc(Cl)cc1
Potency [1]: inactive
Potency [2]: inactive
Potency [3]: inactive
Potency [4]: inactive
Potency [5]: inactive
Potency [6]: inactive
Potency [7]: inactive
outcome [8]: inactive

CO/N=C(/C(=O)N[C@@H]1C(=O)N2C(C(=O)OCOC(=O)C(C)(C)C)=C(C)CS[C@H]12)c1csc(N)n1
Potency [1]: inactive
Potency [2]: inactive
Potency [3]: inactive
Potency [4]: inactive
Potency [5]: inactive
Potency [6]: inactive
Potency [9]: inactive
outcome [8]: inactive

Cc1cccn2c(=O)c(-c3nnn[nH]3)cnc12
viability change, negative = cytotoxic [1]: 0.715% [at 19 µM]
activity change, negative = inhibition [2]: 1.24% [at 23.6 µM]
viability change, negative = cytotoxic [3]: 10.1% [at 19 µM]
activity change, negative = cytotoxicity [4]: -0.444% [at 19 µM]
activity, negative = inhibition [5]: -0.816% [at 19 µM]
activation [6]: 2.7% [at 19 µM]
viability change, negative = cytotoxic [7]: 11.8% [at 19 µM]
activation [8]: 4.84% [at 19 µM]

CC(C)c1cc2c(cc1S(=O)(=O)O)[C@@]1(C)CCC[C@@](C)(C(=O)O)[C@@H]1CC2
Potency [1]: inactive
Potency [2]: inactive
Potency [3]: inactive
Potency [4]: inactive
Potency [5]: inactive
Potency [6]: inactive
Potency [9]: inactive
outcome [8]: inactive

N[C@@H](C(=O)N[C@@H]1C(=O)N2C(C(=O)O)=C(Cl)CS[C@H]12)c1ccccc1
viability change, negative = cytotoxic [1]: 3.31% [at 8.39 µM]
activity change, negative = inhibition [2]: -5.09% [at 10.5 µM]
viability change, negative = cytotoxic [3]: 0.971% [at 8.39 µM]
activity change, negative = cytotoxicity [4]: 8.33% [at 8.39 µM]
activity, negative = inhibition [5]: -13.2% [at 8.39 µM]
activation [6]: -1.38% [at 8.39 µM]
activity, negative = inhibition [9]: -0.314% [at 8.39 µM]
activation [8]: -0.0958% [at 8.39 µM]

O=c1[nH]c(=O)n([C@H]2C[C@H](O)[C@@H](CO)O2)cc1I
Potency [1]: inactive
Potency [2]: inactive
Potency [3]: inactive
Potency [4]: inactive
Potency [5]: inactive
Potency [6]: 11.9 µM (active)
outcome [8]: inactive

O=c1cc(CO)occ1O
Potency [1]: inactive
Potency [2]: inactive
Potency [3]: inactive
Potency [4]: inactive
Potency [5]: inactive
Potency [6]: inactive
Potency [7]: inactive
outcome [8]: inactive

CC(C)(C)NCCNC(C)(C)C
Potency [1]: inactive
Potency [2]: inactive
Potency [3]: inactive
Potency [4]: inactive
Potency [5]: inactive
Potency [6]: inactive
Potency [7]: inactive
outcome [8]: inactive
